# A selection: hits, their analogues and other compounds. The true share with any hit is near 2.6%.
# TLR4-MyD88 BLA: inhibitors of TLR4-MyD88 association in cells, primary screen, cell-based, HeLa CL3-4, BLA complementation, FRET ratio; Toll-like receptor 4 (Homo sapiens) + Myeloid differentiation primary response protein …; HeLa CL3-4 TLR4/MyD88 BLA complementation; inhibition, % at 8.4 µM; 200,000 tested, 0.18% active; in the data active means inhibition above about 25%;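 further: 0% = vehicle and 100% = reference inhibitor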
# PRMT1 FP inh: PRMT1 methyltransferase inhibitors, primary screen, biochemical, fluorescence polarization; recombinant PRMT1, activity-based probe fluorescence polarization; inhibition, % at 2.79 µM; 370,000 tested, 1.3% active; Protein arginine N-methyltransferase 1 (Homo sapiens), Q99873; AID 652257, 2013;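 active means inhibition above about 21% made by adding two undisclosed values, limit read from the data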
# TLR9-MyD88 inh: inhibitors of TLR9-MyD88 association in cells, primary screen, cell-based, CHO, BLA complementation, fluorescence | CCF4 FRET ratio | inhibition, % at 4.98 µM | 340,000 tested, 0.21% active;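 active means inhibition above the mean over all tested compounds plus 3 SD, cut at about 21% in these data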;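 further: 0% = DMSO only wells and 100% = clavulanate BLA inhibitor control wells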
# NOD2-RIPK2 inh: NOD2-RIPK2 binding disruptors in cells, primary screen, fluorescence, CHO cells, BLA complementation | Receptor-interacting serine/threonine-protein kinase 2 (Homo sapiens), O43353 | inhibition, % at 4.98 µM | AID 624267, 2012 | 360,000 tested, 0.38% active | CCF4 ratio; in the data active means inhibition above about 21%;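 further: 0% = vehicle only and 100% = reference blocker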
# ABHD5 PLIN5 PPI: ABHD5-PLIN5 interaction inhibitors, primary screen, cell lysate, split luciferase complementation, luminescence; Perilipin-5 (Homo sapiens) + 1-acylglycerol-3-phosphate O-acyltransferase ABHD5 (Homo …; inhibition, % at 4 µM; 360,000 tested, 0.78% active; Split G. princeps luciferase complementation, 4 h;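 active means inhibition above the mean inhibition across every tested compound plus 3 SD, cut at about 22% in these data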;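 further: 0% = DMSO only wells and the 100% control is not disclosed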
# Exocytosis inh: LAMP-1 surface exposure blockers, TALL-104 cells – cell-based, flow cytometry, MLPCN library, primary screen; TALL-104 LAMP-1 surface exposure; cells stimulated with thapsigargin and PMA; inhibition, % at 10 µM; 360,000 tested, 0.66% active;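 active means inhibition above about 55%, limit read from the data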
# Numbers without * were called inactive; / = not tested or not shown.
SMILES,TLR4-MyD88 BLA,PRMT1 FP inh,TLR9-MyD88 inh,NOD2-RIPK2 inh,ABHD5 PLIN5 PPI,Exocytosis inh
O=C(CSc1nncc(=O)[nH]1)Nc1cccc([N+](=O)[O-])c1,/,33.2*,-9.3,-10.2,-11.4,6.6
Cc1[nH]c2ccccc2c1/C=N/Nc1nc2ccccc2[nH]1,/,-5.6,/,-15.7,13.9,71.8*
Cc1ccc(CNC(=S)NC2CCC(C(C)(C)C)CC2)cc1 (configuration not stated),/,-2.8,-9.2,-0.3,-2.9,-1.8
COc1ccc2c(c1OC)C(=O)N1N=C(c3ccc(-c4ccccc4)cc3)CC21 (configuration not stated),1.1,-0.9,-2.2,-0.1,-2.0,8.7
CCN(CC)CCn1c(=S)[nH]c2cc(C(=O)NCCc3ccc(OC)c(OC)c3)ccc2c1=O,/,-0.2,-6.6,2.2,2.3,1.1
Cn1nc(C(C)(C)C)cc1C(=O)NCC1CCN(C(=O)C(=O)c2cc3ccccc3o2)CC1,/,-2.1,/,/,/,/
Cc1oc(-c2ccc(Cl)cc2)cc1C(=O)N1CCC1(C)C(=O)O (configuration not stated),/,23.4*,/,-0.2,4.0,-2.4
COc1cc(OC)c(NC(=O)NNC(=O)C(=O)NC2CC2)cc1Cl,/,1.1,/,/,/,/
CC(C)C[C@H]1COc2cc(N3CCCC3)ccc2S(=O)(=O)N1,/,1.7,/,/,/,/
COC(=O)[C@]12C[C@H](CC(=O)NCc3ccc(C)o3)C(=O)N(Cc3ccccc3)C1=C[C@H](COCc1ccccc1)O[C@@H]2C,/,14.5,/,/,/,/
CCc1ccc(O)c(N=Cc2cccc(C)c2O)c1,0.5,2.1,-5.6,4.6,-6.6,0.3
O=[N+]([O-])c1cc([N+](=O)[O-])c(Oc2c(F)cccc2F)cc1NN1CCCCC1,/,-2.9,10.9,-2.8,6.3,77.8*
O=C1C(CO)C(CO)C(CO)C1CO (configuration not stated),/,6.7,5.5,-5.6,0.6,69.1*
Cc1ccc(S(=O)(=O)N2CCCC(C(=O)NCc3ccco3)C2)cc1 (configuration not stated),/,0.5,/,/,/,/
O[C@@H](Cc1ccccc1)[C@@H](/C=C/c1ccccc1)N(Cc1ccccc1)Cc1ccccc1,/,-0.4,/,/,/,/
COc1ccc(S(=O)(=O)NCc2ccco2)c2ccccc12,-5.7,0.5,0.5,0.2,23.0*,-11.0
Cc1ccc(C)c(S(=O)(=O)N2CCN(C(=O)/C=C/c3ccco3)CC2)c1,/,10.1,-0.3,-3.6,43.5*,-15.4
Cc1cc(N2CCNC[C@@H]2C)ccc1N1C[C@@H](C)O[C@@H](C)C1,/,-0.3,/,/,/,/
COc1cc(OC)cc(-c2nnc(SCc3ccc(C(=O)O)cc3)o2)c1,/,22.3*,0.0,2.2,5.1,-1.5
CCCc1cn(-c2ccc3c(c2)[C@@]2(CC(=O)N(C)C2c2ccccc2)C(=O)N3CC(C)C)nn1 (some centres not stated),/,-2.0,/,/,/,/
CC(C)CC(=O)Nc1nc2ccc(S(C)(=O)=O)cc2s1,4.0,22.8*,-4.0,-2.3,0.8,-0.4
Cn1cc(CNCc2cn(C)nc2-c2ccc(C3CCCCC3)cc2)cn1,-4.8,3.9,-1.4,-6.5,22.2*,6.5
CC(=O)Nc1ccc(NC2=C(Cl)C(=O)c3ccccc3C2=O)cc1,-38.7,2.8,/,/,/,/
C[C@@H]1ON(C)[C@H]2C[C@H]3c4[nH]c5cccc(-c6cccc(F)c6)c5c4CCN3C(=O)[C@@H]12,/,-3.8,/,/,/,/
COc1ccccc1N=C1NC(=O)/C(=C/c2ccc(N(C)C)cc2)S1,/,-11.8,9.0,17.3,4.4,67.4*
SMILES,TLR4-MyD88 BLA,PRMT1 FP inh,TLR9-MyD88 inh,NOD2-RIPK2 inh,ABHD5 PLIN5 PPI,Exocytosis inh
Nc1[nH]c(C(=O)c2ccc(Br)cc2)c(-c2ccc(Br)cc2)c1C(=O)NCc1cccc2ccccc12,/,-3.6,/,/,/,/
COc1ccc(C(=O)NC2CC2)cc1OC1CCN(Cc2ccccc2)CC1,/,-3.1,-10.2,-4.6,-1.1,-6.6
COc1ccc(-c2nc(SCC(=O)N(CC(C)C)c3c(N)n(Cc4ccccc4)c(=O)[nH]c3=O)n[nH]2)cc1,/,4.3,-8.0,-4.7,1.2,4.9
COc1ccc(C2(CNC(=O)/C=C/c3ccco3)CCCC2)cc1OC,3.6,20.8,6.8,-6.0,35.4*,-2.7
CC(C)CC1O[C@@H](C)[C@@H]2CN3CCc4c([nH]c5ccccc45)[C@@H]3C[C@@H]2N1C (some centres not stated),/,-1.0,/,/,/,/
CC(=O)NC1C(=O)N=C(SC(C)C(=O)Nc2cccc(Cl)c2)NC1=O (configuration not stated),-2.1,22.2*,1.4,-7.6,-16.1,1.9
O=C(O)COc1ccccc1/C=C1\SC(=S)N(NC(=O)c2ccccc2O)C1=O,/,17.3,-10.8,-4.0,-2.7,1.2
